This note sets out measurements from PubChem BioAssay (NCATS).

Assay [1] in a line: P-glycoprotein substrates identified in KB-3-1 adenocarcinoma cell line, qHTS therapeutic library screen (AID 1346986). Also: nearly all actives have a fitted effect of over 60% in size.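 Also: potency is for cytotoxicity meaning loss of cell viability.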 As to activity change, negative = cytotoxicity: % is scaled to controls: 0 for no effect and ±100 for the full control effect. The procedure, abridged: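 72 h cell-killing screen, 500 cells/well, CellTiter-Glo luminescence. Paired lines KB-3-1/KB-8-5-11; P-gp dependence checked by tariquidar co-treatment and HEK-293 MDR-19 versus empty-vector cells.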
A general note: qHTS replaces the single test concentration by a dilution series.

A short description of assay [2]: P-glycoprotein substrates identified in KB-8-5-11 adenocarcinoma cell line, qHTS therapeutic library screen (AID 1346987). Also: nearly all actives have a fitted effect of over 65% in size. As to activity change, negative = cytotoxicity: series mostly up to about 44 µM; % is scaled to controls: 0 for no effect and ±100 for the full control effect. The procedure, abridged:
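Luminescence from CellTiter-Glo, read 5 min after addition, quantified survival of KB-8-5-11 (P-gp-overexpressing) cells exposed to compounds for 72 h. AC50 was derived from concentration-response curves.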

Assay [3] in a line: NS1 protein of Zika virus - qHTS assay to identify small molecule inhibitors in human HEK 293 cells (AID 1347053). Also: nearly all actives have a fitted effect of over 55% in size. The method, boiled down:
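Compound-treated (1 h pre-infection) HEK 293 cells infected with ZIKV MR766, MOI = 0.5; after 24 h at 37 C, NS1 read by TR-FRET; data normalized to uninfected and infected controls.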

Where “and” joins values, the source holds several entries; their conditions need not be identical. Equal values may be shown once. Results filed as inconclusive are left out. More than one record can exist for a structure, and the calls need not agree. Calls of active or inactive are those of the source. Calls follow the shape of the dose curve; as a rule, active = well fitted curve in the direction sought with a large enough effect; inconclusive = small, poorly fitted or top-dose-only effect, or another doubt; inactive = no such curve, though single readings can be large; an effect the other way counts as inactive or inconclusive.
Potency is read from the fitted curve at half-maximal effect.

Consider `O=C(NCCCCN1CCOCC1)c1cc2ccccc2o1`, for which the Potency entry in assay [1], in assay [2] and in assay [3] was “inactive” each time.

Regarding `C[C@@]1(c2cc(-c3cncnc3)c(F)cc2F)CCSC(N)=N1`, the Potency result in assay [1], in assay [2] and in assay [3] was “inactive” each time.

Consider `CC[C@H](NC(=O)[C@H](C)NC)C(=O)N1C[C@@H](O)C[C@H]1Cc1c(-c2[nH]c3cc(F)ccc3c2C[C@H]2C[C@H](O)CN2C(=O)[C@H](CC)NC(=O)[C@H](C)NC)[nH]c2cc(F)ccc12`, for which the Potency result in assay [2] was “inactive”.

Take `Cn1c(=O)c(Oc2ccc(F)cc2F)cc2cnc(NC3CCOCC3)nc21`: the Potency entry in assay [1], in assay [2] and in assay [3] was “inactive” throughout.

`Cc1ccccc1C(=O)c1ccc(Nc2ccc(Br)cc2N)cc1Cl`: the Potency is 14.6 µM (active) in assay [1], 20.6 µM (active) in assay [2] and 9.35 µM (active) in assay [3].

In the case of `O=C1C(CCC(O)c2ccc(F)cc2)C(c2ccc(O)cc2)N1c1ccc(F)cc1` (stereo not drawn), the Potency entry in assay [2] was “inactive”.

For the molecule `COc1ccc(C=CC(=O)Nc2ccccc2C(=O)O)cc1OC`, in assay [2], the Potency result is “inactive”.

For the molecule `CN(C)c1ccccc1CN1CCCN(Cc2ccccc2N(C)C)C1c1ccncc1`, the Potency entry in assay [1] and in assay [2] was “inactive” each time. For the same molecule, the Potency in assay [3] was 11.8 µM (active).

For `Cc1cccc(-c2[nH]c(C(C)(C)C)nc2-c2ccc3c(c2)OCO3)n1`, the Potency in assay [2] is 10.3 µM (active).

On to `CNC(=O)c1cc(COc2nnc(Nc3ccc(Cl)cc3)c3ccoc23)ccn1`, for which the Potency entry in assay [2] was “inactive”.

For the molecule `COc1nccc(-c2c(-c3ccc(F)cc3)ncn2C2CCNCC2)n1`, the Potency result in assay [1], in assay [2] and in assay [3] was “inactive” throughout.

Take `CCC[C@@H](NC(=O)[C@@H]1[C@H]2CCC[C@@H]2CN1C(=O)[C@@H](NC(=O)[C@@H](NC(=O)c1cnccn1)C1CCCCC1)C(C)(C)C)C(=O)C(=O)NC1CC1`: the Potency result in assay [1], in assay [2] and in assay [3] was “inactive” each time.

For `Cc1ccc(S(=O)(=O)Nc2nc3ccccc3nc2Nc2ccc3nsnc3c2)cc1`, the Potency result is “inactive and 20.6 µM (active)” in assay [1]; “inactive and 2.91 µM (active)” in assay [2]. For the same molecule, the Potency entry in assay [3] is “inactive”.

Take `O=C1C(c2c(O)[nH]c3ccccc23)=Nc2ccccc21`: the Potency result in assay [1], in assay [2] and in assay [3] was “inactive” each time.

Turning to `CCN1C[C@H](C)n2c(c(O)c3c(=O)n(Cc4ccc(F)c(Cl)c4)nc(C(=O)NC)c32)C1=O`, the Potency entry in assay [1], in assay [2] and in assay [3] was “inactive” throughout.

As to `CCCCCCOC(=O)N=C(N)c1ccc(NCc2nc3cc(C(=O)N(CCC(=O)OCC)c4ccccn4)ccc3n2C)cc1`, the Potency entry in assay [2] is “inactive”.

As for `O=C(CO)N1CCC(c2[nH]nc(-c3ccc(Cl)cc3)c2-c2ccncn2)CC1`, the Potency entry in assay [1], in assay [2] and in assay [3] was “inactive” each time.

Consider `N#Cc1ccc(Oc2ccc3c(c2)COB3O)cc1`, for which the Potency entry in assay [2] was “inactive”.

Regarding `CN1N=C(N)c2cn([C@@H]3O[C@H](COP(=O)(O)O)[C@@H](O)[C@@H]3O)c3ncnc1c23`, the Potency in assay [2] is 0.833 µM (active).

Consider `O[C@@H](COc1cccc2ncccc12)CN1CCN(C2c3ccccc3[C@@H]3[C@H](c4ccccc42)C3(F)F)CC1` (stereo partly drawn), for which the Potency result in assay [2] is “inactive”.

For `COC(=O)[C@H](c1ccccc1Cl)N1CCc2sccc2C1`, the Potency result in assay [2] and in assay [3] was “inactive” throughout.

Consider `O=C(O)CCC=CCC[C@@H]1[C@H](N2CCCCC2)[C@@H](O)C[C@@H]1OCc1ccc(-c2ccccc2)cc1`, for which the Potency entry in assay [2] and in assay [3] was “inactive” throughout.

Turning to `CO[C@H]1C=CO[C@@]2(C)Oc3c(C)c(O)c4c(O)c(c(C=NN5CCN(C)CC5)c(O)c4c3C2=O)NC(=O)C(C)=CC=C[C@H](C)[C@H](O)[C@@H](C)[C@@H](O)[C@@H](C)[C@H](OC(C)=O)[C@H]1C`, the activity change, negative = cytotoxicity in assay [2] was 0.164% [at 9.29 µM] (inactive).

With `N#CC(c1ccnc(NCCc2cccnc2)n1)c1nc2ccccc2s1` (stereo not drawn), in assay [2], the Potency result was “inactive”.

Turning to `CC1CNc2c(cccc2S(=O)(=O)N[C@@H](CCCN=C(N)N)C(=O)N2CC[C@@H](C)C[C@@H]2C(=O)O)C1` (stereo partly drawn), the Potency entry in assay [2] and in assay [3] was “inactive” each time.

As for `CC(C)N(CCCNC(=O)Nc1ccc(C(C)(C)C)cc1)C[C@H]1O[C@@H](n2cc(Br)c3c(N)ncnc32)[C@H](O)[C@H]1O`, the Potency result in assay [2] is “inactive”.

Consider `C=CC(=O)Nc1cccc(Sc2nc(Nc3ccc(N4CCN(C)CC4)cc3)ncc2Cl)c1`, for which, in assay [2], the Potency is 23.1 µM (active).

As for `CC=C1C2C=C(C)CC1(N)c1ccc(=O)[nH]c1C2` (stereo not drawn), the Potency entry in assay [2] and in assay [3] was “inactive” in each case.

Consider `CCC(=C(CC)c1ccc(O)cc1)c1ccc(O)cc1`, for which the Potency entry in assay [2] is “inactive”.

As for `c1ccc(-c2oc3ncnc(NC[C@@H]4CCCO4)c3c2-c2ccccc2)cc1`, in assay [2], the Potency was 20.9 µM (active) and 20.6 µM (active).

For the molecule `CC(=O)Nc1cccc(-n2c(=O)n(C3CC3)c(=O)c3c(Nc4ccc(I)cc4F)n(C)c(=O)c(C)c32)c1`, the Potency entry in assay [2] was “inactive”.

As to `Cc1c(-c2cccc3c(CCCOc4cccc5ccccc45)c(C(=O)O)n(Cc4cccnc4)c23)c(COc2ccc(N3CCN([S+](=O)([O-])N(C)C)CC3)cc2)nn1C`, in assay [2], the Potency result was “inactive”.
